This assay concerns the target Dual specificity protein kinase CLK1 (Homo sapiens) (UniProt P49759). The assay is described as follows: CLK1 binders by thermal stabilization, biophysical, recombinant human kinase, DSF (AID 382). The conditions noted are these: buffer 10 mM HEPES, stronger effect = higher value.
The mark [1] stands for this setting: measured here: replicate experiment 2, at 10 µM, run 2, protein 2 µM, NaCl 150 mM.

Calls of active or inactive are those of the source. The rule behind the calls is not given here.

Chain of Dual specificity protein kinase CLK1 (Homo sapiens) (P49759 whole entry, looked up): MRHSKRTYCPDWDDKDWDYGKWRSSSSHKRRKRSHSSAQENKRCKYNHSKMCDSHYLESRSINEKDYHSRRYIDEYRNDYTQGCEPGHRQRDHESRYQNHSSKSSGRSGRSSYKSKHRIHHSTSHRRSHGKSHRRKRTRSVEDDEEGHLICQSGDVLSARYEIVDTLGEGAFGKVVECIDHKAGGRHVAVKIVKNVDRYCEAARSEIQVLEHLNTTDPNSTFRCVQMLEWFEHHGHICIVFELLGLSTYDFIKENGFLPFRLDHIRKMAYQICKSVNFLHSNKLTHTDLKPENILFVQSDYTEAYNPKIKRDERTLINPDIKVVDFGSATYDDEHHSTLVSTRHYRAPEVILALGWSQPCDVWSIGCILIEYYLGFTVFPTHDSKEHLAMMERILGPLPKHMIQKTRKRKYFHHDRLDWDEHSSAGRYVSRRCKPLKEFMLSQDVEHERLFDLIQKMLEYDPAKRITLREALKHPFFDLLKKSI

Take `N#C/C(=C1\Nc2ccccc2S1)c1ccnc(NCCc2cccnc2)n1`: the Tm shift (at 10 µM, protein 2 µM, pH 7.5, NaCl 150 mM, with 50 µM L-Arg/L-Glu (1:1)) was 5.9 Celsius (active). Turning to `Cc1c2ccncc2c(C)c2c1[nH]c1ccccc12`, the Tm shift (at 10 µM, protein 2 µM, pH 7.5, NaCl 150 mM, with 50 mM Arg/Glu) is 3.3 Celsius (active). Turning to `CCn1cnc2c(Nc3cccc(Cl)c3)nc(N[C@@H]3CCCC[C@@H]3N)nc21`, under setting [1], the Tm shift was found to be 4.5 Celsius.

With `COc1ccc2c(c1)/C(=C/c1cnc[nH]1)C(=O)N2`, under setting [1], the Tm shift was 3.4 Celsius.
